# High-throughput results deposited in PubChem by several laboratories.
# The list is not random: actives were taken first. Their share in the collection is about 1.8%.
# MBD2 DNA inh = blocks human MBD2 binding to methylated DNA | inhibition, % at 4.4 µM | TR-FRET, MBD2 binding to methylated oligonucleotide | 370,000 compounds, 0.31% hits; in the data active means inhibition above about 13%
# Target sequence (Q9UBB5 whole entry, looked up): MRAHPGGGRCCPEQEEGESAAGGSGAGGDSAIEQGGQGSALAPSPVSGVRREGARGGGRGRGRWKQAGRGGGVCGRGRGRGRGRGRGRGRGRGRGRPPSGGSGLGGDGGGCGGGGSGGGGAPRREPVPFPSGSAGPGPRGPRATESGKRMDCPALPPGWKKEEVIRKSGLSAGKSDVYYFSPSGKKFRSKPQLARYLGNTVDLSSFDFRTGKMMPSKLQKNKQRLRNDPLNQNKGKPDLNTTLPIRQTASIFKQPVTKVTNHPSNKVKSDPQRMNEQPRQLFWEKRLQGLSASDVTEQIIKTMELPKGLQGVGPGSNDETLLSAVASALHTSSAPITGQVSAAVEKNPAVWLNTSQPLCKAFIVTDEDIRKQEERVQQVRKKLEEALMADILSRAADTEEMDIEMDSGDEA
# UHRF1 MBD2 ctr = UHRF1 methyl-DNA binding inhibition; inhibition, % at 4.4 µM; 370,000 compounds, 0.75% hits; UHRF1 binding to methylated oligo, TR-FRET; Q96T88; AID 687016;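 further: UHRF1 SRA domain binding a hemimethylated CpG hairpin DNA probe; 0% = median of test compound wells and 100% = reference inhibitor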
# Neddyl block = inhibitors of human cullin neddylation; calls only at 25 µM; TR-FRET cullin neddylation, biochemical; 360,000 compounds, 0.58% hits; in the data active means inhibition above about 36%
# UBC13 polyUb = human UBC13 polyubiquitination inhibition | P61088 | UBC13 polyubiquitin chain formation, TR-FRET | inhibition, % at 20 µM | 330,000 compounds, 0.47% hits | AID 485273; in the data active means inhibition above about 45%, passing the limit was not always enough
# Target sequence (P61088 whole entry, looked up): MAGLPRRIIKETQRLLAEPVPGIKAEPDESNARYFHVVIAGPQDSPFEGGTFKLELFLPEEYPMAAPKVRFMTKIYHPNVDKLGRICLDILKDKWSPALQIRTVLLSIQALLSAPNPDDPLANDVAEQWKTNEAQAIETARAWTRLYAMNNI
# UHRF1 DNA bind = counter-screen for MBD2 inhibitors: human UHRF1 methylated DNA binding inhibitors. shares compounds with MBD2 DNA inh. UHRF1 binding to methylated oligonucleotide, TR-FRET. inhibition, % at 4.4 µM. 1,000 compounds, 25% hits. AID 720530;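 further: UHRF1 SRA domain binding a labeled hemimethylated CpG hairpin DNA; 0% = vehicle only and 100% = reference inhibitor with vehicle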
# MBD2 DBD conf = MBD2-DBD methyl-DNA binding inhibition, TR-FRET confirmation | shares compounds with MBD2 DNA inh | TR-FRET MBD2-DBD binding to methylated oligonucleotide | inhibition, % at 4.4 µM | 1,000 compounds, 26% hits | AID 720531; in the data active means inhibition above about 14%
# An asterisk follows results filed as active; i = inactive; nt = no result shown. Unless noted, no stated cut-off is given here; in the data, active means inhibition above about 21%; inactive means the rest.
SMILES,MBD2 DNA inh,UHRF1 MBD2 ctr,Neddyl block,UBC13 polyUb,UHRF1 DNA bind,MBD2 DBD conf
CCN(CC)CCNC(=O)c1ccc2c(c1NCCO)C(=O)c1ccccc1C2=O,22*,4,i,-267,15,30*
Cc1ccc2nc(-c3cccc(Cl)c3)c(Cc3ccsc3)n2c1,13*,20,nt,nt,9,5
O=C(NC(=S)Nc1nc(-c2ccc(Br)cc2)cs1)c1cccnc1,16*,-3,i,5,6,1
Cc1cc2nc(-c3ccco3)c(CC(C)(C)C)n2c(C)c1Br,-3,10,i,nt,nt,nt
CCCCn1nnnc1C(CCc1ccccc1)N1CCN(C/C=C/c2ccccc2)CC1 (centres undefined),15*,19,i,nt,12,4
CCCC1=NN2C(=N)/C(=C\c3ccc(SCc4ccco4)o3)C(=O)N=C2S1,nt,nt,i,-32,nt,nt
COC(=O)[C@H](CC(C)C)N(Cc1cn(CC2CCCCC2)nn1)S(=O)(=O)c1ccc(F)cc1Br,19*,21*,nt,nt,7,12
O=C(CCCN1C(=O)/C(=C/c2ccco2)SC1=S)Nc1cccc(C(=O)O)c1,30*,76*,i,-12,21*,3
COc1ccc(NS(=O)(=O)c2ccc(SC)cc2)c(OC)c1,17*,23*,i,8,5,3
COc1ccc(/C=N\NC(=S)SCN2C(=O)C3CCC(C)(C2=O)C3(C)C)cc1 (centres undefined),48*,-11,i,-20,-11,-1
NNC(=O)Cc1cc(=O)[nH][nH]1,-5,-2,i,nt,nt,nt
CN1C(=O)CC(C(=O)O)SC1=Nc1cc(Cl)cc(Cl)c1 (centres undefined),7,6,i,0,nt,nt
CC(=O)CCC(=O)NC1CCCc2c1cnn2-c1ccc(C(C)(C)C)cc1 (centres undefined),1,34*,i,-2,nt,nt
O=C(COC(=O)/C=C/c1ccco1)Nc1ncc(C(F)(F)F)cc1Cl,14*,55*,i,-9,27*,9
O=C(NCCc1c[nH]c2ccccc12)N[C@@H](Cc1ccccc1)C(=O)O,5,-1,i,3,nt,nt
c1coc(-c2nnc(-c3ccco3)nn2)c1,33*,77*,i,12,77*,35*
Cc1ccc(C(=O)N/C(=C\c2ccccc2)C(=O)OCc2ccccc2)cc1,14*,14,i,0,6,4
COC(=O)C1CCN(C(=O)c2cc(-c3ccco3)nc3ccccc23)CC1,22*,40*,i,14,30*,22*
CCOC(=O)c1cnc2ccccc2c1Nc1cccc(C(=O)O)c1,3,2,i,1,nt,nt
COc1ccccc1/C=C1/C(=O)N(c2ccccc2)N=C1C,18*,16,i,-46,6,-1
O=C(CCS(=O)(=O)Cc1ccccc1)Nc1nncs1,5,1,i,12,nt,nt
Cc1ccc(C)c(N(C(=O)c2snc(C(N)=O)c2N)C(C(=O)NCC2CCCO2)c2cccs2)c1 (centres undefined),-2,7,nt,18,nt,nt
O=S(=O)(Nc1nc2ccccc2nc1N1CCc2ccccc2C1)c1ccc(Cl)cc1,-8,-1,i,-33,nt,nt
Cc1ccc(S(=O)(=O)NC(=O)Nc2cccc(S(=O)(=O)N(C)C)c2)cc1,56*,2,i,11,6,2
CCOc1ccc(Nc2nc3ccccc3n2C)cc1,1,1,i,6,nt,nt
SMILES,MBD2 DNA inh,UHRF1 MBD2 ctr,Neddyl block,UBC13 polyUb,UHRF1 DNA bind,MBD2 DBD conf
CCN(c1ccccc1)S(=O)(=O)c1c[nH]c2ccc([N+](=O)[O-])cc12,-7,1,i,5,nt,nt
CCc1ccc(S(=O)(=O)Nc2ccc(-c3ccc4nnc(C)n4n3)cc2)s1,-1,-1,i,-8,nt,nt
COc1ccc(-c2nn(C)c3sc(C(=O)NCCN(C)C)cc23)cc1OC,18*,28*,i,22,29*,25*
O=C(COC(=O)CNC(=O)c1ccc(Cl)cc1)Nc1ccc(Cl)cc1C(F)(F)F,61*,1,i,5,9,1
Cc1ccc(C)c(S(=O)(=O)N2CCN(c3ncccn3)CC2)c1,15*,3,i,-1,8,3
N/C(=N\O)c1cn(Cc2ccccc2Cl)c2ccccc12,-1,-2,i,6,nt,nt
Nc1nonc1-n1nnc(C(=O)N/N=C/c2ccccc2F)c1CN1CCOCC1,3,-2,i,-4,nt,nt
COc1ccc(NC(=O)CCC(=O)N2CCOCC2)c([N+](=O)[O-])c1,6,1,i,-22,nt,nt
CCc1cc(C(c2cccc(OC)c2)N2CCOCC2)c(NC(=O)c2ccccc2)s1 (centres undefined),-3,-3,nt,-5,nt,nt
CCN(CC)CCC(=O)Nc1cccc2c1C(=O)c1ccccc1C2=O,27*,-29,i,-67,4,38*
O=C(Cn1cnc2c(OCc3ccccc3)ncnc21)NCc1ccccc1,3,8,i,-15,nt,nt
O=C(CCO)c1ccc(O)cc1,16*,28*,i,4,55*,28*
O=C(Nc1cc(-c2ccccc2)cs1)c1ccco1,-4,-2,i,-3,nt,nt
Cc1nnc(SCc2ccccc2)[nH]c1=O,2,-2,i,-3,nt,nt
O=C1NC(=S)S/C1=C\c1ccc(SCc2ccccc2)o1,29*,82*,i,nt,12,10
CCOc1ccc(NC(=O)CN(C)C(=O)c2cc3c(s2)CCC3)cc1OCC,17*,27*,i,nt,24*,20*
COCCn1c(N)c(N(Cc2ccccc2)C(=O)c2ccc3ccccc3c2)c(=O)[nH]c1=O,13*,26*,i,-3,6,2
CCN1C[C@@H]2[C@@H]3C(=O)N(Cc4ccccc4)C(=O)[C@@H]3[C@](CC)(C(=O)OC)N2C1=NCc1ccccc1,10,4,i,nt,nt,nt
CCCCCCCC(=O)N1CCN(c2cc3c(cc2F)c(=O)c(C(=O)O)cn3CC)CC1,-7,0,i,40,nt,nt
C[C@H](NS(=O)(=O)c1ccccc1F)C(=O)OCC(=O)N1CCc2ccccc21,17*,-1,i,-4,7,2
COc1ccc(CCNC(=O)CSc2nc(=O)n3cccc(C)c3n2)cc1OC,5,-1,i,-1,nt,nt
C/C(O)=C(\C#N)P(=O)(c1ccccc1)c1ccccc1,0,-1,i,0,nt,nt
COC(=O)c1ccc(Oc2cc(C)nc(-n3nc(C)cc3C)n2)cc1,3,-2,i,nt,nt,nt
CC(=O)c1cccc(NC(=O)C2C(c3ccccc3)C2(Cl)Cl)c1 (centres undefined),4,-1,i,-1,nt,nt
O=C(NCC(c1cccs1)N1CCOCC1)c1cn(-c2ccccc2)nc1-c1ccc(Cl)cc1 (centres undefined),14*,-5,i,-7,7,3
CC1(C)Cc2c(c(-c3ccco3)nc3sc4c(NCCCO)ncnc4c23)CO1,1,1,nt,6,nt,nt
